Bioassay records deposited in PubChem BioAssay by The Scripps Research Institute Molecular Screening Center.
HTR5A ag ctr – HTR5A agonists in luminescence cell assay, primary screen, counter-screen for OPRM1-OPRD1 heterodimer agonist project, full-deck HTS. cell-based. activation, % at 9.3 µM. 340,000 tested, 0.61% active. AID 504692, 2011; in the data active = activation mostly above about 9.5%, no sharp cut-off; inactive = mostly below about 7.6%;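 also: 0% = cells with vehicle only and 100% = reference agonist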
MOR-DOR ag – agonists of OPRM1-OPRD1 heterodimerization, primary screen, cell-based, luminescence; activation, % at 9.3 µM; Mu-type opioid receptor (Homo sapiens) + Delta-type opioid receptor (Homo sapiens), …; AID 504326, 2011; 340,000 tested, 0.3% active; cells;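 also: 0% = vehicle-treated cells and 100% = reference agonist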
Target sequence (P35372 whole entry, looked up): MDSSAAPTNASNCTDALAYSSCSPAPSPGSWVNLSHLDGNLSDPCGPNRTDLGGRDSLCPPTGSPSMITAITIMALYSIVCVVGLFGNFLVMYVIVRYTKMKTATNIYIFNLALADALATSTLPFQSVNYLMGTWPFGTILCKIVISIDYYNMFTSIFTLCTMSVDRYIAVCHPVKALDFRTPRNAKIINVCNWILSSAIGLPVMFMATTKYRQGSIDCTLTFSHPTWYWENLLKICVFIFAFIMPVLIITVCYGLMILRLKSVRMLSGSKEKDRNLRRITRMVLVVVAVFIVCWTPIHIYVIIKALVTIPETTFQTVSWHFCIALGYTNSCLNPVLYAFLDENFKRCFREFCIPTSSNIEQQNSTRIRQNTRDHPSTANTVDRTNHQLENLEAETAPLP
Target sequence (P41143 whole entry, looked up): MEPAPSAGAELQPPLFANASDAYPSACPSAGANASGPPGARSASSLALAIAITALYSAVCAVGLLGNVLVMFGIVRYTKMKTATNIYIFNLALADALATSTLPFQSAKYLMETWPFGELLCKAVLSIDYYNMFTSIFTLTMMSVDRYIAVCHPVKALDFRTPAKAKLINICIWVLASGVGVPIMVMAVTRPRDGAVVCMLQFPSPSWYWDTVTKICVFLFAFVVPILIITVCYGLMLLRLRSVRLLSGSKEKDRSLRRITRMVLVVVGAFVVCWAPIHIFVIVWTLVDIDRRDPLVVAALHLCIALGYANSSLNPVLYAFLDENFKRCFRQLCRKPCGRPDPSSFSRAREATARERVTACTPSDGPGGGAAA
HTR5A inv ag – HTR5A inverse agonists in luminescence cell assay, primary screen, counter-screen for OPRM1-OPRD1 heterodimer inverse agonist project, full-deck HTS | inhibition, % at 9.3 µM | 340,000 tested, 0.083% active | AID 504634, 2011 | HTR5A cell line, inverse agonism; in the data active = inhibition mostly above about 23%, no sharp cut-off; inactive = mostly below about 18%;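 also: 0% = cells with DMSO and 100% = no-cell wells with DMSO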
OPRM1-OPRD1 inv – inverse agonists of MOR-DOR heterodimerization, primary screen, cell-based, luminescence. Mu-type opioid receptor (Homo sapiens) + Delta-type opioid receptor (Homo sapiens), …. cell-based MOR-DOR heterodimer luminescence, inverse agonism. inhibition, % at 9.3 µM. 340,000 tested, 0.21% active. AID 504357, 2011; in the data active = inhibition above about 22%, passing the limit was not always enough;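 also: 0% = cells with DMSO and 100% = wells without cells with DMSO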
MOR-DOR ag conf – agonists of MOR-DOR heterodimerization, confirmation, cell-based, luminescence; 830 tested, 45% active; activation, % at 9.3 µM; shares compounds with MOR-DOR ag; cells, luminescence complementation;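 also: 0% = vehicle-treated cells and 100% = reference agonist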
HTR5A ag counter – HTR5A agonists in cells, counter-screen for OPRM1-OPRD1 heterodimer agonist project, cell-based, luminescence; shares compounds with MOR-DOR ag; HTR5A agonist counterscreen; activation, % at 9.3 µM; 830 tested, 8% active; in the data active = activation above about 17%;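 also: 0% = vehicle-treated cells and 100% = reference agonist response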
* marks the source's active call; other numbers are inactive results; i = inactive; . = not tested or not shown. Most compounds without a hit are left out; they make up all but 1.1% or so of the library. Rule as the data show it, unless noted: active = activation above about 18%; inactive = the rest.

SMILES	HTR5A ag ctr	MOR-DOR ag	HTR5A inv ag	OPRM1-OPRD1 inv	MOR-DOR ag conf	HTR5A ag counter
CN(C)CCCN(C(=O)c1ccco1)c1nc2ccc(F)cc2s1	4	-3	-13	16	.	.
CCOC(=O)c1ccc(NC(=S)NCc2cccnc2)cc1	-2	-2	3	12	.	.
CN1CCC(N(C)C(=O)c2sc3cc(F)ccc3c2Cl)CC1	0	0	-1	0	.	.
CCC(=O)Nc1ncc2c(n1)CC(c1ccco1)CC2=O (stereo not drawn)	2	-1	2	4	.	.
CC1CCN(CCCn2c(=S)[nH]c3c(sc4ccccc43)c2=O)CC1	-1	-2	4	12	.	.
Cc1cccc(C(=O)N2CCN(CCNC(=O)C(=O)Nc3ccc(F)cc3)CC2)c1	-1	2	16	-13	.	.
Nc1ccc(C(=O)OCC(=O)c2cccc([N+](=O)[O-])c2)cc1	-7	-3	18	19	.	.
COc1cccc(CNC(=O)Cc2ccc(-c3ccccc3)cc2)c1	0	0	0	-2	.	.
Nc1c(NCCN2CCCCC2)c2ccccc2oc1=O	-2	53*	4	-278	15	4
C/C(=N/Nc1ccnc2cc(Cl)ccc12)c1ccc(N)cc1	-2	21*	-11	-115	41*	3
CCn1c(-c2ccccc2)c(C(=O)CCl)c2ccccc21	14	66*	33	-331	-2	6
CCn1cc(CNCc2cn(-c3ccccc3C)nc2-c2ccc(OC)c(F)c2)cn1	-4	243*	10	i	309*	1
CCOCc1cnc(C)nc1NCC(=O)c1c(C)[nH]c2cc(C)ccc12	-2	-1	4	8	.	.
CN(C)C(CNC(=O)CCOc1ccccc1)c1ccco1 (stereo not drawn)	6	26*	4	-141	24*	3
CCOC(=O)C1=C(Cc2ccc(F)cc2)C(=O)c2ccccc2C1=O	5	18*	0	-100	2	27*
CCOc1ccccc1N1CCN(S(=O)(=O)c2ccc(F)c(F)c2)CC1	-1	0	-7	1	.	.
O=C(COc1ccc(/C=N/NC(=O)c2cc3ccccc3o2)cc1Cl)Nc1ccccc1	9	41*	-27	-237	3	-4
Clc1ccc(C2[C@H]3CN(Cc4cccnc4)[C@H](c4ccccc4)C34CC2(c2cccnc2)C4)cn1 (stereo partly drawn)	-5	54*	-13	-311	9	8
Cc1ccccc1N1CC(O)(c2ccccc2)[N+]2=C1SCC2 (stereo not drawn)	-4	218*	9	i	223*	1
O=C(Nc1ccncc1)Nc1ccc(Cl)cc1Cl	4	2	-11	-11	.	.
COc1cc(-c2nc3cnccn3c2Nc2ccc3c(c2)OCCO3)ccc1O	10	-1	-26	5	.	.
COCC(C)n1c(C)cc(C(=O)COC(=O)C2=NN(c3ccccc3)C(=O)CC2)c1C (stereo not drawn)	-1	-3	3	12	.	.
C=CCN1C(=O)c2oc3ccccc3c(=O)c2C1c1ccc(O)c(OC)c1 (stereo not drawn)	2	-2	-6	9	.	.
FC(F)(F)c1ccc(C2[C@H]3CN(Cc4cccnc4)[C@H](c4ccccc4)C34CC2(c2cccnc2)C4)cc1 (stereo partly drawn)	-1	49*	-5	-273	68*	-4
Cc1cc(C(=O)COC(=O)CC2Sc3ccccc3NC2=O)c(C)n1-c1cccc(C(F)(F)F)c1 (stereo not drawn)	4	8	-2	-53	.	.
Cc1cccc2cc(C(c3nnnn3Cc3ccccc3)N3CCN(C)CC3)c(=O)[nH]c12 (stereo not drawn)	0	35*	0	-185	38*	2
CCc1ccc(C(=O)c2cnc3ccc(OC)cc3c2N2CCN(CC)CC2)cc1	-3	111*	7	i	-1	-1
